These results are taken from PubChem BioAssay (NCI).

Each structure is given as a SMILES string. This is part of a sample that, as a whole, favours compounds with a hit. Of some 83,000 tested, about 20% had one in any assay.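 Negative percent growth values reflect cell death: -40 means 40% of the cells present at the start died, and -100 means all died.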 A number with no mark means an inactive call. Active and inactive are the calls of the source. How the source made its calls: active means growth percent below 10; inactive means the rest.

The test system of the test is MALME-3M melanoma. Description: NCI-60 one-dose screen, 48 h (100 = growth as untreated, 0 = no growth, -100 = all killed). To be noted: 10 µM unless noted.
As to `CCOC(=O)c1ccc(N(CCC(=O)O)C(C)=O)cc1`, the growth is 99.8%.
Under `Nc1c(C(=O)Nc2cccc(Cl)c2)sc2ncc(Br)cc12` stands 66.9%; under `CSC(=S)N/N=C(\C)c1ccccn1`, -3.24% (active); under `CC(=O)O[C@H]1[C@H](CC#CC#CC[C@@H]2C[C@]3(C)[C@H]4CC=C5[C@H]6[C@@H](C)[C@H](C)CC[C@]6(C(=O)NCCCCCCCCN)CC[C@@]5(C)[C@]4(C)CC[C@H]3C(C)(C)[C@H]2OC(C)=O)C[C@]2(C)[C@H]3CC=C4[C@H]5[C@@H](C)[C@H](C)CC[C@]5(C(=O)NCCCCCCCCN)CC[C@@]4(C)[C@]3(C)CC[C@H]2C1(C)C`, 105%.
Under `CC(C)COC(=O)NC(C)(C)C` stands 107%; under `CCC(=O)NC(O)C(Cl)(Cl)C(C)Cl` (stereo not drawn), 87%.
Turning to `C#CCNC(=S)N/N=C(\C)c1ccccn1`, the growth is 12.1%.
Under `COc1ccc(-c2nnc(SCC(=O)Nc3ccc(C(=O)/C=C/c4ccc(Cl)cc4)cc3)n2-c2ccccc2)cc1` stands 112%.
The same measure for `CC1CCN(Cc2ccc(NC(=O)c3cc4ccc5cccnc5c4[nH]3)cc2)CC1`: 10.2%; for `CC(C)N1CCN(c2ccncc2S(=O)(=O)N2CCN(C)CC2)CC1`: 113%.
Under `O=C(/C=C/c1ccccc1)n1c(-c2ccccc2)nc2ccccc21` stands 112%; under `COC1CC(N)C2OC(c3ccccc3)OCC2O1` (stereo not drawn), 106%; under `COc1cccc(NC(=O)[C@H](C(C)C)n2c(=O)[nH]c3ccccc3c2=O)c1`, 104%.
